Shiga toxin inh: inhibitors of Shiga toxin in Vero cells; Vero cells, Shiga toxin protein synthesis inhibition reporter; inhibition, % at 38.7 µM; actives 9.2% (n = 290,000); AID 2315; in the data active means inhibition mostly above about 28%, no sharp cut-off; inactive means mostly below about 43%; further: 0% is about no effect
Cycloheximide cs: counter-screen for Shiga toxin inhibitors: cycloheximide protein synthesis inhibition; cell reporter, cycloheximide protein synthesis inhibition counterscreen; max response, %; actives 12% (n = 300,000); in the data active means max response mostly above about 13%, no sharp cut-off; inactive means mostly below about 14%; further: read at 38.3 µM for the half of the compounds with a filed dose; 0% is about no effect
Pf growth 48h: inhibits P. falciparum growth in the first generation, 48 h; P. falciparum luciferase growth in erythrocytes, 48 h; Potency, µM (highest dose often 28.7 µM), for the others: top-dose activity change, negative = inhibition, hits mostly inhibitors; actives 5.9% (n = 310,000); AID 504832; further: potency means the concentration at half of the fitted maximal effect; on the % scale 0 is the no-effect control and ±100 the full control effect
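A one-generation exposure of luciferase-tagged malaria parasites in RPMI 1640/Albumax erythrocyte culture, 37 C and 5% CO2. Inhibition is inferred from decreased luminescence after adding detection reagent.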
Pf growth 96h: inhibits malaria parasite growth, 96 h; P. falciparum luciferase reporter growth, 96 h; Potency, µM (doses to about 28.7 µM), for inactives: top-dose activity change, negative = inhibition, actives largely listed as inhibitors; AID 504834; actives 6.9% (n = 320,000); further: potency means the concentration at half of the fitted maximal effect; on the % scale 0 is the no-effect control and ±100 the full control effect
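Delayed-death screen, second-generation endpoint: infected erythrocytes, 2% hematocrit, 0.05% parasitemia final; 96 hours at 37 C, 5% CO2; luciferase detection reagent; luminescence decrease equals reduced growth.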
HCMV antiviral: inhibitors of human cytomegalovirus; HFF cells, HCMV-luciferase reporter, 72 h; hits give low values; activity change, negative = inhibition, % at 57.5 µM; actives 4.5% (n = 410,000); AID 1259415; in the data active means activity change below about -60%; inconclusive means no clear call, values can overlap the other calls; inactive means above about -39%; further: on the % scale 0 is the no-effect control and ±100 the full control effect
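Inhibition of viral replication was scored as loss of reporter luminescence in HFFs infected with HCMV-luciferase (MOI 1 PFU/cell) for 72 h; compounds tested at 2 doses, normalized to buffer and Salinomycin controls.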
Starred values were filed as active, the others as inactive; i = inactive; ? = inconclusive; . = not tested or not shown; [ ] = dose if it differs, or a comment. Most compounds without a hit are left out; they make up all but 20% or so of the library. Unless noted, the call rests on the fitted dose curve; in most records, active means well fitted inhibition curve with a large enough effect; inconclusive means small, poorly fitted or top-dose-only effect, or another doubt; inactive means no such curve, though single readings can be large or run the other way.

SMILES	Shiga toxin inh	Cycloheximide cs	Pf growth 48h	Pf growth 96h	HCMV antiviral
COc1ccc(N2C(=O)C3CCCN3C2c2cccc(C)c2)cc1 (centres undefined)	-16.7	-5.4	.	?	5.8
O=C(N/N=C/c1c[nH]c2ccccc12)c1ccccc1	127.7*	46.8*	32.0%	0.7%	32.6
COc1ccc(C(=O)Cn2cc[n+](C)c2)cc1	-17.0	-2.7	11.7µM*	118.6%	-7.6
C[C@H](NC(=O)c1ccco1)C(=O)Nc1ccc2c(c1)OCO2	-6.5	9.4	36.4%[5.75 µM]	33.9%	7.1
Cc1cc2c(c(=O)n1-c1ccccc1)C1O[C@](c3ccsc3)(Cc3ccccc31)O2	i	11.1	?	1.69µM*	.
Nc1ccc(N=Nc2ccccc2)c(N)n1	73.3*	52.0*	110.8%	49.9%	-101.7*
CCOc1ccc(S(=O)(=O)Nc2nc3ccccc3nc2N2CCN(C)CC2)cc1	-5.5	7.0	7.4%	3.7µM*	10.6
O=C(O)c1ccc(Nc2nc(-c3cccnc3)cs2)cc1	14.9	1.5	136.8%	32.8%	-11.1
CC(C)c1ccc(S(=O)(=O)N2CCN(C(=O)C3CCCC3)CC2)cc1	-6.1	-2.4	5.1%	-19.2%	-15.8
COc1ccc(NC(=O)C2CC(=O)N(c3ccccc3C)C2)c(OC)c1 (centres undefined)	-11.0	13.6	-27.3%	-20.0%	4.4
COC(=O)c1ccc(N2CCS(=O)(=O)CC2)cc1	12.5	6.3	214.1%	31.2%	-14.2
Cc1nn(C(=O)c2ccco2)c(C)c1Br	-22.4	-6.4	.	.	5.7
CC(=O)c1ccc(NC(=O)Nc2sc3nc4n(c(=O)c3c2C)CCC(C)CC4)cc1 (centres undefined)	.	.	.	.	9.7
Cc1ccc(C)c(N2CCN(C(=O)C3CCN(Cc4nc(-c5cccc(Cl)c5)oc4C)CC3)CC2)c1	.	.	.	.	12.6
CCc1ccc(N2CC(C)Cn3c2nc2c3c(=O)[nH]c(=O)n2C)cc1 (centres undefined)	-6.7	-4.4	7.38µM*	2.94µM*	14.7
COc1cc(/C=N/NC(=O)c2ccc(Cl)cc2)ccc1OCC(=O)N1CC(C)OC(C)C1 (centres undefined)	18.0	10.7	2.3%	39.0%	53.8
CC(C)(CC(=O)N1CCN(c2ccc(Cl)cc2)CC1)CC1=NS(=O)(=O)c2ccccc2N1	-2.9	-2.4	9.28µM*	102.4%	?
COc1ccc(-n2c(C)c(C)c3c(N)ncnc32)cc1	1.8	6.9	12.5%	-15.8%	-76.7*
CC1(C)Oc2ccc(NC(=O)c3ccco3)cc2O1	90.8*	31.6*	137.9%	-23.6%	-13.4
Cc1ccc[n+](C(C)C(=O)Nc2ccc(C)c([N+](=O)[O-])c2)c1 (centres undefined)	8.7	-4.7	?	11.7µM*	59.7
Cc1ccc(NC(=O)c2ccc(=O)[nH]n2)cc1C	100.2*	48.1*	79.6%	100.3%	1.5
Cc1ccc(NC(=S)Nc2ccc3cn[nH]c3c2)cc1C	-2.9	10.0	26.2%	9.8%	-32.5
CCN(CC)c1ncnc2c1cnn2Cc1ccc(C)cc1	16.6	7.1	?	-29.7%	41.5
COc1ccc(S(=O)(=O)N2CCN(c3nc(C)cc(C)n3)CC2)cc1	-5.0	-10.4	?	61.3%	-18.7
COc1ccc(C(=O)CN2C(=O)c3ccccc3C2=O)cc1	57.6*	30.2*	110.0%	108.7%	0.0
SMILES	Shiga toxin inh	Cycloheximide cs	Pf growth 48h	Pf growth 96h	HCMV antiviral
CCCN1C(=O)/C(=C\C=C2/Sc3ccccc3N2CC)SC1=S	-12.1	-3.4	22.0%	49.0%	.
COc1ccc(C(=O)N/N=C\c2coc3ccc(Cl)cc3c2=O)cc1	-11.2	-0.7	11.6%	-20.4%	-62.6*
COC(=O)c1cccc(N(C(=O)c2ccco2)C(C(=O)NC2CCCC2)c2ccc(N3CCOCC3)cc2)c1 (centres undefined)	-2.9	-3.2	10.4µM*	31.8%	0.7
Cc1cccc(C(=O)OCC(=O)c2ccc3c(c2)OCCO3)c1O	.	.	.	.	19.2
CN(C)C(=S)c1ccc2ccccc2n1	-2.0	13.6	?	.	24.9
O=C(Nc1ccc(Nc2ccccc2)cc1)C(Cl)Cl	35.7	12.1	-30.5%	-3.4%	-63.7*
Cc1cccc(NC(=O)c2ccc(NCC3CCCO3)c([N+](=O)[O-])c2)n1 (centres undefined)	68.3*	19.3*	36.9%	14.3%	64.3
Cc1cc(C)c(NC(=O)OCCN2CCOCC2)c(C)c1	-6.3	7.8	2.2%	0.233µM*	28.7
